# From PubChem BioAssay (Tox21)
# Where “and” joins values, the source holds several entries; their conditions need not be identical. Identical values can stand only once. Records with an inconclusive call do not appear. Unmarked numbers belong to inactive results. Calls of active or inactive are those of the source. Calls come from the whole dose curve.
# Target: 5-hydroxytryptamine receptor 2A (Homo sapiens) (UniProt P28223)
# Test: 5-hydroxytryptamine receptor 2A (HTR2A) small molecule antagonists, cell-based qHTS assay (AID 1963586); note: nearly all actives have a fitted effect of over 45% in size
# Conditions: HTR2A-CHO cells, DOI-induced calcium flux, fluorescence; series mostly up to 61.5 µM; activity, negative = inhibition: at the top concentration
# Summary of the method: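 CHO cells stably expressing human HTR2A were plated for 18 h at 37 C, then loaded with calcium dye for 1 h. Compounds were preincubated 5 min at room temperature before DOI (4 nM solution) was added. Kinetic fluorescence was read for 3 min.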
# % is set by controls: 0 for no effect and ±100 for the full control effect.
# 5-hydroxytryptamine receptor 2A (Homo sapiens), sequence (P28223 whole entry, looked up): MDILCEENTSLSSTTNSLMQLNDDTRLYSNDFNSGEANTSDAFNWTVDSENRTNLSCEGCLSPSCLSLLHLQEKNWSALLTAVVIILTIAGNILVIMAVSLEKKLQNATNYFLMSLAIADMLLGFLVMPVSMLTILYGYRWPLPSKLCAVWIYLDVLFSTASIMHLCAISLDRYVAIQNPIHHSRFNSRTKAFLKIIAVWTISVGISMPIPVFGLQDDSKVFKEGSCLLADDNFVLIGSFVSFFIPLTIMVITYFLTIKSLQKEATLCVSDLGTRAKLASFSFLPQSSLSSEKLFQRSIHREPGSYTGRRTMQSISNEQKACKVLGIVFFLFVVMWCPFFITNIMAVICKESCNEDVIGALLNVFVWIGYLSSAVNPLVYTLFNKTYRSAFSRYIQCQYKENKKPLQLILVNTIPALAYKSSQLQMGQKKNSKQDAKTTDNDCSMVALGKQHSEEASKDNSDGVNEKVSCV
Structure (SMILES),"activity, negative = inhibition",Potency
Cc1ccc(N)cc1O,7.6%,
CCN(CC)CCCC(C)Nc1ccnc2cc(Cl)ccc12 (configuration not stated),2.23% [at 5.62 µM] and 1.08% [at 12.7 µM],
CCCCCCC(C)OC(=O)COc1nc(F)c(Cl)c(N)c1Cl (configuration not stated),-0.924%,
CCCCCCOc1ccccc1C(N)=O,5.97% [at 28.5 µM],
CCC(CN)=C(c1ccccc1)c1ccccc1,-33.9% [at 28.5 µM],
CCOC(=O)c1ccccc1OC,1.7%,
CC1(O)CSC(C)(O)CS1 (configuration not stated),-0.817%,
CC(=O)NCCCS(=O)(=O)O,473% [at 28.5 µM],
Nc1cccnc1N,0.861%,
O=C(O)[C@@H]1CSCN1,-22.1% [at 28.5 µM],
O=[N+]([O-])c1ccc(O)cc1,,inactive
Cc1ccc(N/N=c2\c(=O)cc/c(=N\Nc3ccc(S(=O)(=O)O)cc3)c2=O)c(C)c1,-8.01%,
CC(C)(C)c1ccc(C(=O)O)cc1,1.42%,
CCOC(=O)COc1ccc2c(C)c(CCN(CC)CC)c(=O)oc2c1Cl,28.9% [at 28.5 µM],
O=[N+]([O-])c1ccc(O/N=C/c2cc(Br)c(O)c(Br)c2)c([N+](=O)[O-])c1,24.3%,
NC(N)=NN=C(/C=C/c1ccc([N+](=O)[O-])o1)/C=C/c1ccc([N+](=O)[O-])o1,16.5% [at 28.5 µM],
CC(C)c1ccc2ncccc2c1,1.59%,
CCOC(=O)COc1ccc2c(c1)CC(NCC(O)c1cccc(Cl)c1)CC2 (configuration not stated),12.6%,
C[C@@H](c1ncncc1F)C(O)(Cn1cncn1)c1ccc(F)cc1F (some centres not stated),-4.61% [at 28.5 µM],
O=C(O)Cn1cnnn1,1.68% [at 28.5 µM],
O=C(CC(=O)C(F)(F)F)c1ccccc1,-19.7%,
CN1C[C@H]2c3ccccc3Oc3ccc(Cl)cc3[C@@H]2C1,-61% [at 28.5 µM],
